According to PubChem BioAssay (Tox21):
Values joined by “and” are separate entries in the source; they are usually repeats but may differ in a detail not shown here. Identical values can stand only once. Records with an inconclusive call do not appear. A call without a number means that no potency is given here. Where a structure was tested more than once in an assay, its records may differ in their call. Active and inactive are the calls of the source. Unless noted, calls come from the whole dose curve.

Columns and labels:
[1] = Nuclear factor erythroid 2-related factor 2/antioxidant responsive element (Nrf2/ARE) small molecule agonists: luciferase reporter gene qHTS assay in human keratinocytes (AID 1919969); note: nearly all actives have a fitted effect of over 35% in size; note: potency is the fitted concentration of half-maximal effect
[2] = target: Gonadotropin-releasing hormone receptor (Homo sapiens) (UniProt P30968); test: Human gonadotropin-releasing hormone receptor (GnRHR) small molecule agonists, calcium flux assay in GnRHR-HEK293 cells (AID 1920063); note: nearly all actives have a fitted effect of over 35% in size
Chain of Gonadotropin-releasing hormone receptor (Homo sapiens) (P30968 whole entry, looked up): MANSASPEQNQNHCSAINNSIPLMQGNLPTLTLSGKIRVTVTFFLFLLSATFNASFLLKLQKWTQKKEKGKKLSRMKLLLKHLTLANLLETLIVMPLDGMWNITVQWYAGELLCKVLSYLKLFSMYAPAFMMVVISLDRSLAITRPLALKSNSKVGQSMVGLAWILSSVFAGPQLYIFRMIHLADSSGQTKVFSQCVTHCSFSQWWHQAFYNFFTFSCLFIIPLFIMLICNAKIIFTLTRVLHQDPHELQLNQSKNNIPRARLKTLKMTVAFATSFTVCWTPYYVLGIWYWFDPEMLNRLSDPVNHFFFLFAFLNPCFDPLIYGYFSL
How it was run: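 Calcium flux, agonist mode, human GnRHR stably integrated in HEK293; dye 1 h at 37 C before compound; Ex/Em=480/540 kinetic read, 3 min; 15 concentrations, triplicate.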

[3] = target: KiSS-1 receptor (Homo sapiens) (UniProt Q969F8); test: Human kisspeptin (KISS1R) small molecule agonists, calcium flux assay in KISS1R-HEK293 cells (AID 1920064; active = well fitted activation curve with a large enough effect in the repeat runs)
Chain of KiSS-1 receptor (Homo sapiens) (Q969F8 whole entry, looked up): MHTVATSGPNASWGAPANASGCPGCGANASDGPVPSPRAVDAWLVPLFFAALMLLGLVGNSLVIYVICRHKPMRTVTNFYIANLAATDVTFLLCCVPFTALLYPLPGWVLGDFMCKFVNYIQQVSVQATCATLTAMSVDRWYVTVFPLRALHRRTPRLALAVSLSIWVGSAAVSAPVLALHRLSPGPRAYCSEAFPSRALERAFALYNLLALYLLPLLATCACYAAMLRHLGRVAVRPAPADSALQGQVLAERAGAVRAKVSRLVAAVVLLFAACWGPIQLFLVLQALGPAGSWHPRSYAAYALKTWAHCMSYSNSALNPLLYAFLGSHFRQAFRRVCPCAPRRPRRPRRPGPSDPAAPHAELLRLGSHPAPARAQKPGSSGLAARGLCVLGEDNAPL
How it was run: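 Triplicate 15-concentration series were applied to dye-loaded human KISS1R HEK293 cells, and agonist-evoked calcium fluorescence was captured for 3 min.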

[4] = G protein-coupled receptor (GPCR) small molecule agonists, calcium flux assay: HEK293 wild type cell line counter screen (AID 1920065)
How it was run: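 Non-specific calcium responders were flagged by adding DMSO-dissolved compounds to dye-loaded cells and reading 480/540 nm fluorescence each second for 3 min; ATP served as positive control.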

[5] = p53 small molecule agonists, cell-based qHTS assay with human liver microsomes (AID 1963577);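 note: p53 response element beta-lactamase reporter cells with liver microsomes plus NADPH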
How it was run: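 Steps: plate p53RE-bla cells, incubate 5 h at 37 C; add compound in DMSO; add microsomes (0.5 mg/mL final) and NADPH (0.5 mg/mL final); incubate 16 h at 37 C; add LiveBLAzer, 2 h RT; read fluorescence.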

[6] = p53 small molecule agonists, cell-based qHTS assay with rat liver microsomes (AID 1963578)
How it was run: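 Metabolic activation is supplied by rat liver microsomes with NADPH (each 0.5 mg/mL final). p53RE-bla cells incubate with compound 16 h at 37 C; reporter activity is measured by LiveBLAzer fluorescence.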

[7] = p53 small molecule agonists, cell-based qHTS assay with human liver microsomes: qHTS cell viability counter screen (AID 1963579); note: nearly all actives have a fitted effect of over 45% in size; note: potency is the fitted concentration of half-maximal effect
How it was run: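 After the 460/530 nm beta-lactamase read, CellTiter-Glo was added to the same wells and luminescence measured after 30 min at room temperature, giving viability of p53RE-bla cells treated 16 h with compounds plus microsomes and NADPH.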

[8] = p53 small molecule agonists, cell-based qHTS assay with rat liver microsomes: qHTS cell viability counter screen (AID 1963580); note: nearly all actives have a fitted effect of over 45% in size
How it was run: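 Cytotoxicity counter screen: intracellular ATP measured by CellTiter-Glo luminescence in the same wells as the beta-lactamase reporter read, on HCT-116 p53RE-bla cells exposed 16 h at 37 C to compounds with rat liver microsomes and NADPH, each 0.5 mg/mL final.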

[9] = p53 small molecule agonists, cell-based qHTS assay: qHTS cell viability counter screen (AID 1963581); note: nearly all actives have a fitted effect of over 45% in size; note: potency is the fitted concentration of half-maximal effect
How it was run: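 Multiplexed with the reporter read, a CellTiter-Glo step (30 min, room temperature) gauges ATP-based viability of HCT-116 p53RE-bla cells after 16 h compound incubation at 37 C.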

[10] = p53 small molecule agonists, cell-based qHTS assay (AID 1963582; active = well fitted activation curve with a large enough effect in the signal ratio in the repeat runs, not every such curve was filed as active; the % refers to the signal ratio)
How it was run: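 Beta-lactamase reporter cells (p53RE-bla) treated with compounds for 16 h at 37 C; FRET substrate, 2 h, room temperature; fluorescence intensity.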

[11] = target: 5-hydroxytryptamine receptor 2A (Homo sapiens) (UniProt P28223); test: 5-hydroxytryptamine receptor 2A (HTR2A) small molecule antagonists, cell-based qHTS assay (AID 1963586); note: nearly all actives have a fitted effect of over 45% in size; note: potency is the fitted concentration of half-maximal effect
Chain of 5-hydroxytryptamine receptor 2A (Homo sapiens) (P28223 whole entry, looked up): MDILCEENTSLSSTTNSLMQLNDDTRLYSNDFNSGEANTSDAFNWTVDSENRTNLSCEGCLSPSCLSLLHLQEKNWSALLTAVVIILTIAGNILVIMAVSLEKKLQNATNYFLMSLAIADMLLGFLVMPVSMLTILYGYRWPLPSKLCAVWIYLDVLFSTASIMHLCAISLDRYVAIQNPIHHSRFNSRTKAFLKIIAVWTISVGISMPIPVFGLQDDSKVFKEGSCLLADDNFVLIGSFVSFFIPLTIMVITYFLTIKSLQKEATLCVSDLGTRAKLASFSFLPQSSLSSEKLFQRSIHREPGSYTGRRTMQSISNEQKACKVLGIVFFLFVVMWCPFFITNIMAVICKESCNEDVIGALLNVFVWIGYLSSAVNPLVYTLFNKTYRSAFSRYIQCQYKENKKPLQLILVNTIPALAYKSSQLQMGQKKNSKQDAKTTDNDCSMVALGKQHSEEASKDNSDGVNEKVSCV
How it was run: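 CHO cells stably expressing human HTR2A were plated for 18 h at 37 C, then loaded with calcium dye for 1 h. Compounds were preincubated 5 min at room temperature before DOI (4 nM solution) was added. Kinetic fluorescence was read for 3 min.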

[12] = target: 5-hydroxytryptamine receptor 2A (Homo sapiens) (UniProt P28223); test: 5-hydroxytryptamine receptor 2A (HTR2A) small molecule agonists, cell-based qHTS assay (AID 1963587); note: nearly all actives have a fitted effect of over 30% in size; note: potency is the fitted concentration of half-maximal effect
How it was run: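 CHO cells stably expressing human HTR2A, plated 18 h, loaded with calcium dye 1 h at 37 C. Agonist mode: compounds added and intracellular calcium fluorescence recorded kinetically for 2 min at 1 sec intervals.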

[13] = target: Muscarinic acetylcholine receptor M1 (Homo sapiens) (UniProt P11229); test: Cholinergic receptor muscarinic 1 (CHRM1) small molecule antagonists, cell-based qHTS assay (AID 1963588); note: nearly all actives have a fitted effect of over 40% in size; note: potency is the fitted concentration of half-maximal effect
Chain of Muscarinic acetylcholine receptor M1 (Homo sapiens) (P11229 whole entry, looked up): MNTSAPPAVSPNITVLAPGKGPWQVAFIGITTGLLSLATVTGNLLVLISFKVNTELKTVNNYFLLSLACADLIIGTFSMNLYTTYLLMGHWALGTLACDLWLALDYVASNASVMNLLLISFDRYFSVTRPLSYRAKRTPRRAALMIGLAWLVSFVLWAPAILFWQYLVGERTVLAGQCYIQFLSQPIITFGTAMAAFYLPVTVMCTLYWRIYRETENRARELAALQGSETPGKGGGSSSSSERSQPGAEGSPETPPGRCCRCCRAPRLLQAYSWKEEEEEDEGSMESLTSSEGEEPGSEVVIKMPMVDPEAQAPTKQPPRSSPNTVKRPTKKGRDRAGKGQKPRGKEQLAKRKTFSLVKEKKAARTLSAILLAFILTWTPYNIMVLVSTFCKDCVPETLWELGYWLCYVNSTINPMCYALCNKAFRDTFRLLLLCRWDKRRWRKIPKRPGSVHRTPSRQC
How it was run: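 Compounds were tested at 15 concentrations in three independent runs. Dye-loaded CHRM1-CHO cells were exposed 5 min at room temperature before stimulation by acetylcholine added at 50nM. Intracellular calcium was read kinetically on FDSS for 3 min.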

[14] = target: Muscarinic acetylcholine receptor M1 (Homo sapiens) (UniProt P11229); test: Cholinergic receptor muscarinic 1 (CHRM1) small molecule agonists, cell-based qHTS assay (AID 1963589); note: nearly all actives have a fitted effect of over 35% in size
How it was run: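 qHTS, 15-point titration, 3 independent runs: compounds pin-transferred onto dye-loaded CHRM1-CHO cells (human M1), calcium fluorescence followed every second to detect agonism.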

[15] = cAMP Responsive Elements (CRE) small molecule agonists, cell-based qHTS assay (AID 1963590)
How it was run: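 Quantitative HTS for CRE agonists: HEK 293T CRE-bla cells, overnight plating, 3 h compound incubation at 37 C/5% CO2, then 2 h room-temperature LiveBLAzer B/G FRET substrate loading.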

[16] = target: Beta-2 adrenergic receptor (Homo sapiens) (UniProt P07550); test: Adrenergic beta2 receptor (ADRB2) small molecule antagonists, cell-based qHTS assay (AID 1963592); note: series mostly up to about 92 µM; nearly all actives have a fitted effect of over 50% in size
Chain of Beta-2 adrenergic receptor (Homo sapiens) (P07550 whole entry, looked up): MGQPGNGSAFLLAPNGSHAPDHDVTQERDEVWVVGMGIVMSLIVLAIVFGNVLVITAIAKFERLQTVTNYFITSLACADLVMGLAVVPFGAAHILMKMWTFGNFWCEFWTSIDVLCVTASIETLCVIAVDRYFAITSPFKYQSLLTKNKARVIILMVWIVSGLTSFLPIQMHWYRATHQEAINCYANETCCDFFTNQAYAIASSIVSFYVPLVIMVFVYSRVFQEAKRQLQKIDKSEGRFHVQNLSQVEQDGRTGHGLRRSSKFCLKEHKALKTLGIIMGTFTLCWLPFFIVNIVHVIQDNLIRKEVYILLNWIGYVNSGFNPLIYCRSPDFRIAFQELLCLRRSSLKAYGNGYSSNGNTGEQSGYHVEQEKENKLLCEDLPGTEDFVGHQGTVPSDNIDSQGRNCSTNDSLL
How it was run: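 Assay format: CHO-ADRB2 cells, 18-20hr seeding at 37C/5% CO2, then compound plus 1nM isoproterenol agonist mix for 0.5hr RT. Homogeneous time-resolved fluorescence cAMP detection after 1hr, expressed as 665/615 nm ratio.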

[17] = target: Beta-2 adrenergic receptor (Homo sapiens) (UniProt P07550); test: Adrenergic beta2 receptor (ADRB2) small molecule agonists, cell-based qHTS assay (AID 1963593);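 note: CHO cells stably overexpressing human ADRB2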
How it was run: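 CHO cells stably over-expressing ADRB2 were plated overnight at 37C, then dosed with compounds plus a stimulation mix containing 100uM IBMX and 25uM Ro-20-1724 for 0.5hr at room temperature. cAMP was measured by HTRF competition, 1hr.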

[18] = target: D(2) dopamine receptor (Homo sapiens) (UniProt P14416); test: Dopamine D2 receptor (DRD2) small molecule agonists, cell-based qHTS assay (AID 1963594); note: nearly all actives have a fitted effect of over 35% in size
Chain of D(2) dopamine receptor (Homo sapiens) (P14416 whole entry, looked up): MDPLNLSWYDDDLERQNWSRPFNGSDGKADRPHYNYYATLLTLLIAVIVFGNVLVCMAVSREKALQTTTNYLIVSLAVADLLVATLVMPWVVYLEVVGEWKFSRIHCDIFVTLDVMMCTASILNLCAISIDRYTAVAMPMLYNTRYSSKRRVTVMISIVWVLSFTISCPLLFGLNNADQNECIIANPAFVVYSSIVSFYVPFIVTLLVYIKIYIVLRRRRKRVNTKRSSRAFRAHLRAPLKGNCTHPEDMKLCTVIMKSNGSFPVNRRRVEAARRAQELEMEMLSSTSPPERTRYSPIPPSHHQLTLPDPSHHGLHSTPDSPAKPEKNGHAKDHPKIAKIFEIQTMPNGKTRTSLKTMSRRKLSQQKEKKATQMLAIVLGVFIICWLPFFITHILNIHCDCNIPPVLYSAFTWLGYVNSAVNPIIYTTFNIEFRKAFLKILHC
How it was run: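 HEK293 cells stably expressing human DRD2, pre-treated with PDE inhibitor Ro20-1724 (0.1 mM final) and compound 10 min at room temperature, then stimulated with NKH477 (200nM […]) for 30 min. cAMP read by HTRF (665/620 nm).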

[19] = target: D(2) dopamine receptor (Homo sapiens) (UniProt P14416); test: Dopamine D2 receptor (DRD2) small molecule antagonists, cell-based qHTS assay (AID 1963595; active = well fitted inhibition curve with a large enough effect in the signal ratio in the repeat runs, with a control signal flat; the % refers to the signal ratio)
How it was run: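 HEK293 cells stably expressing DRD2, preincubated with 0.1 mM Ro20-1724 and compounds 10 min, were stimulated with 200 nM NKH477 plus 12 nM quinpirole for 30 min at room temperature; cAMP measured by HTRF (665/620 nm).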

[20] = cAMP Responsive Elements (CRE) small molecule antagonists, cell-based qHTS assay (AID 1963591; active = well fitted inhibition curve with a large enough effect in the signal ratio in the repeat runs, not every such curve was filed as active; the % refers to the signal ratio)
How it was run: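 Fluorescence intensity from cleaved LiveBLAzer B/G substrate (2 h, room temperature) quantified CRE-bla activity in HEK 293T cells exposed 3 h to compound with 0.25 uM final NKH477.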

| SMILES | Potency [1] | Potency [2] | Potency [3] | Potency [4] | Potency [5] | Potency [6] | Potency [7] | Potency [8] | Potency [9] | Potency [10] | Potency [11] | Potency [12] | Potency [13] | Potency [14] | Potency [15] | Potency [16] | Potency [17] | Potency [18] | Potency [19] | Potency [20] |
| --- | --- | --- | --- | --- | --- | --- | --- | --- | --- | --- | --- | --- | --- | --- | --- | --- | --- | --- | --- | --- |
| NC1CCC(CC2CCC(N)CC2)CC1 (stereo unspecified) | inactive | inactive | inactive | inactive | inactive | inactive | inactive | inactive | inactive | inactive | inactive | 19.2 µM (active) | inactive | inactive | inactive | inactive | inactive | inactive | inactive |  |
| C[C@]12C/C(=C/O)C(=O)C[C@@H]1CC[C@@H]1[C@@H]2CC[C@@]2(C)[C@H]1CC[C@]2(C)O | 27.6 µM (active) and 6.68 µM (active) | inactive | inactive | inactive | inactive | inactive | 36.7 µM (active) and inactive | inactive | 36.7 µM (active) |  |  |  |  |  |  | inactive |  | inactive | inactive |  |
| CC[C@@H](CO)NC(=O)[C@@H]1C=C2c3cccc4c3c(cn4C)C[C@H]2N(C)C1 | inactive | inactive | inactive | inactive | inactive | inactive | inactive | inactive | inactive | inactive |  |  |  |  | inactive |  |  |  |  | inactive |
| OCC(c1ccc(Cl)cc1)c1ccc(Cl)cc1 | inactive | inactive | inactive | inactive | inactive | inactive | inactive | inactive | inactive | inactive | 7.48 µM (active) | inactive | 42.1 µM (active) | inactive |  |  |  | inactive | inactive |  |
| CCOC(=O)OC1=C(c2cc(C)ccc2C)C(=O)NC12CCC(OC)CC2 (stereo unspecified) | inactive | inactive | inactive | inactive | inactive | inactive | 40.8 µM (active) | inactive |  |  | inactive | inactive | inactive | inactive |  | inactive | inactive | inactive | inactive | inactive |
| OC(Cc1ccccc1Cl)(Cn1[nH]cnc1=S)C1(Cl)CC1 (stereo unspecified) | 10.9 µM (active) | inactive | inactive | inactive | inactive | inactive | inactive | inactive | inactive |  |  |  | inactive | inactive | inactive | inactive |  | inactive | inactive | inactive |
| CC1(C)CC/C(=C/c2ccc(Cl)cc2)C1(O)Cn1cncn1 (stereo unspecified) | 43 µM (active) | inactive | inactive | inactive | inactive | inactive | inactive | inactive |  |  |  |  | inactive | inactive |  |  |  |  | inactive |  |
| Nc1ccc([N+](=O)[O-])cc1Cl | inactive | inactive | inactive | inactive | inactive | inactive | inactive | inactive | inactive | inactive | inactive | inactive |  | inactive | inactive |  | inactive | inactive | inactive | inactive |
